Source: PubChem BioAssay AID1159580 (chemical genetic matrix, 2015)
“And” between values parts separate entries of the source, which are not always exact repeats. Equal values may be shown once. The whole screen tested about 5,500 compounds, of which about 2,000 (36%) were called active. About 18% were inconclusive and are not listed. Cut-off read from the data, not from the text of the source: active = normalized growth mostly below about 0.91 (no sharp cut-off); inconclusive = no clear call, values can overlap the other calls; inactive = mostly above about 0.92. The list shows a part of the results.

Test: chemical genetic growth profiling, strain panel (AID 1159580);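 note: tested at 20 µM; growth read once vehicle control cultures reached saturation at 30 °C; 1 = growth at the plate median or of vehicle wells; lower values mean less growth of the strain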
Conditions: growth OD

Measured: normalized growth

Cc1cccc(C)c1OCC(C)N (stereo not drawn)
inactive: S. cerevisiae deletion strains, locus YKL009W, strain mrt4, active compounds read low 0.972 | S. cerevisiae deletion strains, locus YKL068W, active compounds read low 0.982 | S. cerevisiae deletion strains, locus YKL085W, strain MDH1 (second series), active compounds read low 1.04 | S. cerevisiae deletion strains, locus YKL085W, strain MDH1, active compounds read low 1.04 | S. cerevisiae deletion strains, locus YKL160W, strain elf1, active compounds read low 1 | S. cerevisiae deletion strains, locus YKL190W, strain CNB1, active compounds read low 0.996 | S. cerevisiae deletion strains, locus YKR001C, strain vps1, active compounds read low 0.99 | S. cerevisiae deletion strains, locus YKR026C, strain gcn3, active compounds read low 0.999 | S. cerevisiae deletion strains, locus YKR091W, strain srl3, active compounds read low 1.01 | S. cerevisiae deletion strains, locus YLL001W, strain dnm1, active compounds read low 1.02 | S. cerevisiae deletion strains, locus YLL026W, active compounds read low 1.02 | S. cerevisiae deletion strains, locus YLL041C, strain sdh2, active compounds read low 1.01 | S. cerevisiae deletion strains, locus YLR027C, strain aat2, active compounds read low 1.01 | S. cerevisiae deletion strains, locus YLR039C, strain RIC1, active compounds read low 1.02 | S. cerevisiae deletion strains, locus YLR058C, strain SHM2, active compounds read low 0.998 | S. cerevisiae deletion strains, locus YLR102C, strain apc9, active compounds read low 0.989 | S. cerevisiae deletion strains, locus YLR113W, strain HOG1, active compounds read low 0.987 | S. cerevisiae deletion strains, locus YLR221C, strain rsa3, active compounds read low 1 | S. cerevisiae deletion strains, locus YLR258W, strain gsy2, active compounds read low 1.01 | S. cerevisiae deletion strains, locus YLR262C, strain YPT6 (second series), active compounds read low 1.01 | S. cerevisiae deletion strains, locus YLR262C, strain YPT6, active compounds read low 0.993 | S. cerevisiae deletion strains, locus YLR268W, strain sec22, active compounds read low 0.993 | S. cerevisiae deletion strains, locus YLR320W, strain mms22, active compounds read low 1.03 | S. cerevisiae deletion strains, locus YLR330W, strain CHS5, active compounds read low 0.992 | S. cerevisiae deletion strains, locus YLR342W, strain FKS1 (second series), active compounds read low 1.01 | S. cerevisiae deletion strains, locus YLR342W, strain FKS1, active compounds read low 1.01 | S. cerevisiae deletion strains, locus YLR357W, strain rsc2, active compounds read low 1.02 | S. cerevisiae deletion strains, locus YLR370C, strain arc18, active compounds read low 1.01 | S. cerevisiae deletion strains, locus YLR371W, strain rom2, active compounds read low 0.988 | S. cerevisiae deletion strains, locus YLR384C, strain iki3, active compounds read low 1.01 | S. cerevisiae deletion strains, locus YLR418C, strain cdc73, active compounds read low 1.03 | S. cerevisiae deletion strains, locus YML016C, strain PPZ1, active compounds read low 0.995 | S. cerevisiae deletion strains, locus YML032C, strain rad52, active compounds read low 1 | S. cerevisiae deletion strains, locus YML120C, strain ndi1, active compounds read low 1 | S. cerevisiae deletion strains, locus YML124C, strain tub3, active compounds read low 0.991 | S. cerevisiae deletion strains, locus YMR058W, strain fet3, active compounds read low 1.02 | S. cerevisiae deletion strains, locus YMR078C, strain ctf18, active compounds read low 0.986 | S. cerevisiae deletion strains, locus YMR125W, strain sto1, active compounds read low 1.01 | S. cerevisiae deletion strains, locus YMR129W, active compounds read low 0.994 | S. cerevisiae deletion strains, locus YMR205C, strain PFK2, active compounds read low 1.03 | S. cerevisiae deletion strains, locus YMR223W, strain ubp8, active compounds read low 1.01 | S. cerevisiae deletion strains, locus YMR231W, strain pep5, active compounds read low 1.01 | S. cerevisiae deletion strains, locus YMR263W, strain SAP30, active compounds read low 0.993 | S. cerevisiae deletion strains, locus YMR307W, strain GAS1, active compounds read low 0.969 | S. cerevisiae deletion strains, locus YNL067W, strain RPL9B, active compounds read low 1.01 | S. cerevisiae deletion strains, locus YNL071W, strain lat1, active compounds read low 1.01 | S. cerevisiae deletion strains, locus YNL153C, strain GIM3, active compounds read low 1.03 and 1 | S. cerevisiae deletion strains, locus YNL175C, strain NOP13, active compounds read low 1 | S. cerevisiae deletion strains, locus YNL183C, strain NPR1, active compounds read low 0.956 | S. cerevisiae deletion strains, locus YNL197C, strain WHI3, active compounds read low 0.992 | S. cerevisiae deletion strains, locus YNL209W, strain ssb2, active compounds read low 1.01 | S. cerevisiae deletion strains, locus YNL224C, strain SQS1, active compounds read low 1 | S. cerevisiae deletion strains, locus YNL233W, strain BNI4, active compounds read low 1.03 | S. cerevisiae deletion strains, locus YNL248C, strain rpa49, active compounds read low 0.991 | S. cerevisiae deletion strains, locus YNL250W, strain rad50, active compounds read low 0.987 | S. cerevisiae deletion strains, locus YNL271C, strain bni1, active compounds read low 0.985 | S. cerevisiae deletion strains, locus YNL298W, strain CLA4, active compounds read low 0.986 | S. cerevisiae deletion strains, locus YNL307C, strain MCK1, active compounds read low 1.02 | S. cerevisiae deletion strains, locus YNL322C, strain KRE1 (second series), active compounds read low 1 | S. cerevisiae deletion strains, locus YNL322C, strain KRE1, active compounds read low 0.991 | S. cerevisiae deletion strains, locus YNR049C, strain mso1, active compounds read low 1 | S. cerevisiae deletion strains, locus YNR052C, strain pop2, active compounds read low 0.977 | S. cerevisiae deletion strains, locus YOL006C, strain TOP1, active compounds read low 1.11 | S. cerevisiae deletion strains, locus YOL012C, strain htz1 1.19 | S. cerevisiae deletion strains, locus YOL147C, strain pex11, active compounds read low 0.99 | S. cerevisiae deletion strains, locus YOR001W, strain rrp6, active compounds read low 0.994 | S. cerevisiae deletion strains, locus YOR061W, strain CKA2, active compounds read low 0.998 | S. cerevisiae deletion strains, locus YOR069W, strain VPS5, active compounds read low 0.988 | S. cerevisiae deletion strains, locus YOR070C, strain gyp1, active compounds read low 0.997 | S. cerevisiae deletion strains, locus YOR080W, strain dia2, active compounds read low 1.01 | S. cerevisiae deletion strains, locus YOR083W, strain WHI5 (second series), active compounds read low 1 | S. cerevisiae deletion strains, locus YOR083W, strain WHI5, active compounds read low 0.993 | S. cerevisiae deletion strains, locus YOR106W, strain vam3, active compounds read low 1.01 | S. cerevisiae deletion strains, locus YOR136W, strain idh2, active compounds read low 0.987 | S. cerevisiae deletion strains, locus YOR144C, strain elg1, active compounds read low 0.991 | S. cerevisiae deletion strains, locus YOR184W, strain ser1, active compounds read low 1.03 | S. cerevisiae deletion strains, locus YOR231W, strain MKK1, active compounds read low 0.999 | S. cerevisiae deletion strains, locus YOR265W, strain rbl2, active compounds read low 1.01 | S. cerevisiae deletion strains, locus YOR270C, strain vph1, active compounds read low 1.05 | S. cerevisiae deletion strains, locus YOR290C, strain snf2, active compounds read low 1 | S. cerevisiae deletion strains, locus YOR316C, strain cot1, active compounds read low 0.977 | S. cerevisiae deletion strains, locus YPL051W, strain arl3, active compounds read low 1 | S. cerevisiae deletion strains, locus YPL078C, strain atp4, active compounds read low 1 | S. cerevisiae deletion strains, locus YPL106C, strain sse1, active compounds read low 1.02 | S. cerevisiae deletion strains, locus YPL240C, strain hsp82, active compounds read low 1.01 | S. cerevisiae deletion strains, locus YPL241C, strain CIN2, active compounds read low 0.995 | S. cerevisiae deletion strains, locus YPL256C, strain CLN2, active compounds read low 0.998 | S. cerevisiae deletion strains, locus YPR119W, strain clb2, active compounds read low 0.993 | S. cerevisiae deletion strains, locus YPR141C, strain kar3, active compounds read low 0.983 | S. cerevisiae deletion strains, locus YPR163C, strain tif3, active compounds read low 0.981 | S. cerevisiae deletion strains, locus YPR167C, strain met16, active compounds read low 0.978 | S. cerevisiae deletion strains, strain wtn01, active compounds read low 0.983 | S. cerevisiae strains, strain wild type, active compounds read low 0.997
